This is a sample that favours compounds with a hit; in the whole collection about 17% have one here.
DT40 TDP1 no CPT: qHTS for Inhibitors of human tyrosyl-DNA phosphodiesterase 1 (TDP1): qHTS in cells in absence of CPT; DT40 Tdp1-/- hTDP1 cells, no CPT, ATP luminescence, 48 h; Potency, µM (highest dose often 46.2 µM), inactives show at the top dose activity change, negative = growth inhibition, usual class: inhibitors; 420,000 compounds, 15% hits; note: % is set by controls: 0 for no effect and ±100 for the full control effect; nearly all actives have a fitted effect of over 55% in size
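Camptothecin absent (DMSO only). Human TDP1-complemented DT40 knockout cells, 400 cells/well, 37 °C for minimum 48 hr; ATP measured via CellTiter-Glo, 30 min dark incubation, luminescence.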
HepG2 viability: HepG2 cytotoxicity, counter-screen for TGF-b inhibitors; HepG2 CAGA-GFP viability, ATP luminescence, 18 h; Potency, µM (titrated, usually from 46.1 µM), for the others: top-dose activity change, negative = cytotoxicity, most hits filed as cytotoxic; 410,000 compounds, 0.76% hits; AID 588856
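CellTiter-Glo luminescence gave cytotoxicity after 18 hours at 37 degrees C. The cells were HepG2 CAGA-GFP in 1% FBS DMEM, stimulated with 500 pg/mL TGF-beta after compound addition. %Activity was normalised to no-cell wells (complete cell-killing) and DMSO (no toxicity), and curves were fitted and classified.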
TGFb SMAD3 inh: inhibitors of TGF-b signaling | 410,000 compounds, 1.2% hits | HepG2 CAGA-GFP TGF-b/SMAD3 reporter, GFP fluorescence, 18 h; TGF-beta stimulated, 500 pg/mL final | Potency, µM (series often up to 46.1 µM), without a hit: at the top dose activity, negative = inhibition, usual class: inhibitors; note: % is set by controls: 0 for no effect and ±100 for the full control effect; nearly all actives have a fitted effect of over 65% in size
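Inhibition was scored as loss of TGF-beta-induced (500 pg/mL final, 18 hours, 37 degrees C) GFP in HEPG2 cells carrying a CAGA-GFP reporter, in DMEM with 1% FBS. Well GFP was summed per cell; Activity was normalised to unstimulated and stimulated DMSO wells, then concentration-response fitting.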
HT1080 IDH1KD tx: HT-1080 IDH1 knockdown cell toxicity (counter line) | HT-1080 IDH1 knockdown viability, ATP luminescence, 48 h | Potency, µM (highest dose often 46.1 µM), without a hit: top-dose activity, negative = toxicity, actives largely listed as cytotoxic | 360,000 compounds, 2% hits | AID 686971;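 note: 0% = DMSO wells and -100% = cell-free medium wells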
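% activity derives from luminescence (CellTiter-Glo), normalised to DMSO and no-cell wells. HT-1080-IDH1KD cells, 750/well, had 48 h compound exposure at 37 °C.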
TDP1 cell CPT: DT40-hTDP1 cell growth loss with CPT; chicken DT40 Tdp1-/-;hTDP1 cells + 20 nM CPT, ATP luminescence, 48 h; Potency, µM (series often up to 46.2 µM), without a hit: at the highest dose activity change, negative = growth inhibition, hits mostly inhibitors; 420,000 compounds, 12% hits; AID 686979; note: % is set by controls: 0 for no effect and ±100 for the full control effect; nearly all actives have a fitted effect of over 55% in size
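Cell growth measured by CellTiter-Glo luminescence after a minimum 48 h, 37 C compound exposure with 20 nM CPT in Tdp1-knockout DT40 cells stably expressing hTDP1, seeded 400/well; qHTS titration format.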
HT1080-NT tox: kills 2HG-producing HT-1080-NT fibrosarcoma cells. HT-1080-NT fibrosarcoma viability, CellTiter-Glo ATP luminescence, 48 h. Potency, µM (doses to about 46.1 µM), inactives show top-dose activity, negative = less viability, usual class: cytotoxic. 360,000 compounds, 1.6% hits;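 note: NT is the 2HG producing partner of a matched IDH1 knockdown line; 0% = DMSO-treated cells and -100% = media-only wells without cells; nearly all actives have a fitted effect of over 55% in size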
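750 cells/well, RPMI + 5% FBS; 2 h settle, compound pin-transfer, 48 h at 37 degrees C. CellTiter-Glo 10 min RT, luminescence. Normalized to DMSO and media-only wells.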
Starred values were filed as active, the others as inactive; ? = inconclusive; . = no result shown; [ ] = dose if it differs, or a comment. Calls come from the whole dose curve; as a rule, active = well fitted curve in the direction sought with a large enough effect; inconclusive = small, poorly fitted or top-dose-only effect, or another doubt; inactive = no such curve, though single readings can be large; an effect the other way counts as inactive or inconclusive. Potency is the fitted concentration of half-maximal effect.

SMILES | DT40 TDP1 no CPT | HepG2 viability | TGFb SMAD3 inh | HT1080 IDH1KD tx | TDP1 cell CPT | HT1080-NT tox
COc1ccc(F)cc1S(=O)(=O)Nc1ccc(C)cc1 | 23µM* | -30% | -18% | -25% | -3% | -10%
Cc1cc(NC(=O)Nc2cccc(Cl)c2)no1 | ? | -10% | -19% | 7% | -21% | 0%
COc1ccc(/C=N/NC(=O)CCn2cnc(-c3ccccc3)c2-c2ccccc2)cc1 | 0.65µM* | -35% | 11µM* | 3.3µM* | 1.6µM* | 3.3µM*
O=C(C[C@@H]1C/C=C\C[C@H](NC(=O)OCC2c3ccccc3-c3ccccc32)C(=O)OC[C@H]2CCCN2C1=O)NCCO | ? | -52% | ? | 2% | ? | -4%
CC(C)N1CCCC(C)(C(=O)Nc2cccc(Oc3ccccc3)c2)C1 (stereo not drawn) | 13µM* | -29% | ? | 18% | ? | 0%
Cc1nc2c(-c3ccccc3)c(C)[nH]n2c(=O)c1Cc1ccccc1 | ? | -36% | ? | ? | ? | -27%
Cc1ccc(S(=O)(=O)Nc2ccc3nc(-c4ccc(F)cc4)oc3c2)cc1 | ? | -105% | ? | . | ? | .
COc1ccccc1NC(=S)N1CCN(c2cccc(C)c2C)CC1 | 2.3µM* | -36% | ? | -18% | 5.2µM* | -28%
Cc1ccc(OCC(=O)N2CCCCCCC2)cc1 | -17% | -29% | -7% | 11% | 7% | 9%
O=C(NS(=O)(=O)c1ccc(NC(=O)C2CCCO2)cc1)c1ccccc1 (stereo not drawn) | 4% | 8% | -11% | 16% | 8% | 11%
CC(=O)c1ccc(-c2ccc([C@H]3[C@H]4C=CC[C@@H](C)[C@@H]4C(=O)N3Cc3ccccc3)c(F)c2)cc1 | 13µM* | -13% | ? | ? | 13µM* | ?
COc1cc(C2CC(=O)Oc3cc(C)c(Br)c(C)c32)cc(OC)c1OC (stereo not drawn) | ? | -37% | ? | -2% | 21µM* | 0%
COc1ccc(C(=O)Oc2ccc(C(c3c(C)[nH][nH]c3=O)c3c(C)[nH][nH]c3=O)cc2)cc1 | -15% | 0% | -6% | . | -10% | .
CCOC(=O)CSc1nnc(-c2ccc(OC)cc2)o1 | -11% | 9% | 30% | . | -16% | .
CC1CCCCC1NC(=O)COC(=O)c1c2c(nc3ccccc13)/C(=C/c1ccco1)CC2 (stereo not drawn) | 15µM* | 1% | -13% | -6% | 16µM* | -6%
COc1ccc(S(=O)(=O)N(Cc2nc(-c3ccc(Cl)cc3)no2)C2CCCCC2)cc1 | 21µM* | -36% | ? | . | 21µM* | .
CCN(CC(=O)Nc1ccc(NC(C)=O)cc1)C(=O)C1CC1 | 4% | 11% | 1% | 1% | -8% | 0%
COc1ccc(NCN2C(=O)C3C4C=CC(C4)C3C2=O)cc1 (stereo not drawn) | -17% | 5% | 0% | -29% | -7% | ?
O=c1c2ccccc2nc(/C=C/c2c[nH]c3ccccc23)n1CCO | 6.5µM* | -6% | 3% | ? | 4.6µM* | ?
Cn1c(NCc2ccco2)nc2c1c(=O)n(Cc1ccc(Br)cc1)c(=O)n2C | ? | -35% | -3% | -24% | ? | -23%
CCCCOc1cccc(C(=O)Nc2cc(NC(=O)c3ccco3)ccc2OC)c1 | 21µM* | -16% | ? | . | 18µM* | .
COc1cc2cc(NC(C)=O)cc(NCc3ccccc3)c2cc1OC | -17% | -9% | -1% | 0% | 33% | 2%
O=[N+]([O-])c1cccc2ccc(/C=C/c3ccc(Cl)cc3)nc12 | -4% | -25% | -21% | 1% | 1% | -1%
CCC1Oc2ccc(C)cc2N(CC(=O)N(Cc2ccncc2)Cc2ccco2)C1=O (stereo not drawn) | ? | -62% | 19% | -1% | ? | -2%
CC(=O)Nc1ccn(C2OC(C(COC(C)=O)NC(=O)C(COCc3ccccc3)NC(=O)OC(C)(C)C)C(OC(C)=O)C2OC(C)=O)c(=O)n1 (stereo not drawn) | . | -3% | -3% | . | . | .
SMILES | DT40 TDP1 no CPT | HepG2 viability | TGFb SMAD3 inh | HT1080 IDH1KD tx | TDP1 cell CPT | HT1080-NT tox
Cc1ccccc1-c1csc(C(O)c2ccc(F)c(F)c2)n1 (stereo not drawn) | ? | -28% | -2% | -15% | ? | ?
Cc1c(C(=O)N(Cc2ccccc2F)C2CCS(=O)(=O)C2)oc2ccc(F)cc12 (stereo not drawn) | 21µM* | -30% | -1% | . | 16µM* | .
Cc1nc(SCc2cccc(F)c2)c2oc3ccccc3c2n1 | ? | 0% | -10% | -6% | -9% | -12%
COc1ccc(C(=O)N2CCN(c3ccccn3)CC2)cc1 | -8% | -5% | -2% | -6% | -3% | 2%
Cc1c(C(=O)N(Cc2ccccc2F)C2CCS(=O)(=O)C2)oc2ccccc12 (stereo not drawn) | ? | -26% | ? | . | ? | .
O=C(Cn1c(C(=O)N2CCc3ccccc3C2)cc2sccc21)c1ccccc1 | ? | 1% | -1% | -21% | 29µM* | ?
COC(=O)C1CCN(C(=O)c2ccc(OC)c(S(=O)(=O)N3CCCc4ccccc43)c2)CC1 | ? | 5% | -1% | -2% | ? | 1%
COc1ccc(Nc2c3c(nc4nncn24)CCC3)cc1Cl | 21µM* | -9% | -33% | . | 18µM* | .
COc1ccc(OC)c(-c2cc(Cl)c3c(c2)CC(CNC(=O)C(C)N2CCOCC2)O3)c1 (stereo not drawn) | ? | . | . | . | -1%[9.04 µM] | .
CCC(C)NC(=O)c1cc2cc(S(=O)(=O)N3CCCCC3)ccc2n1C (stereo not drawn) | ? | -6% | 7% | . | ? | .
O=C(Nc1ccc(Cl)c(C(F)(F)F)c1)C1CCN(S(=O)(=O)c2cccc3nonc23)CC1 | 5.2µM* | -29% | ? | . | 13µM* | .
O=C(Cc1ccc(S(=O)(=O)N2CCOCC2)s1)Nc1ccccc1N1CCCC1 | 15µM* | -22% | -23% | 17% | 16µM* | 7%
CCOC(=O)C1=CC[C@@H](c2ccccc2)N(S(=O)(=O)c2ccc(C)cc2)[C@H]1C#N | ? | -65% | ? | ? | ? | 16µM*
CC(C)c1ccc(NC(=O)c2cccn2-c2nnc(N3CCCCC3)s2)cc1 | ? | -35% | ? | . | 18µM* | .
Cc1ccc(NC(=O)N2CCc3c([nH]c4ccccc34)C2c2ccccc2F)c(Cl)c1 (stereo not drawn) | 23µM* | -18% | -13% | . | ? | .
C=C1CC2(OC1=O)c1ccccc1CCc1ccccc12 | 2.9µM* | 14µM* | 8.9µM* | 5.8µM* | 4.6µM* | ?

Compound activity (PubChem BioAssay)
